# EBNA-1 inh – EBNA-1 DNA-binding inhibitors, primary screen, biochemical, fluorescence polarization; inhibition, % at 14.8 µM; 300,000 compounds, 0.34% hits; in the data active = inhibition above about 28%
# PAFAH1B3 inh – PAFAH1B3 enzyme inhibitors, primary screen, biochemical, fluorescence polarization, human. Platelet-activating factor acetylhydrolase IB subunit alpha1 (Homo sapiens), Q15102. inhibition, % at 3.39 µM. recombinant PAFAH1B3, FP-rhodamine probe. 340,000 compounds, 0.28% hits;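 active = inhibition above the screen-wide average of all tested compounds plus 3 SD, cut at about 25% in these data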;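 note: 0% = enzyme with DMSO only and 100% = wells lacking PAFAH1B3 protein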
# Target sequence (Q15102 whole entry, looked up): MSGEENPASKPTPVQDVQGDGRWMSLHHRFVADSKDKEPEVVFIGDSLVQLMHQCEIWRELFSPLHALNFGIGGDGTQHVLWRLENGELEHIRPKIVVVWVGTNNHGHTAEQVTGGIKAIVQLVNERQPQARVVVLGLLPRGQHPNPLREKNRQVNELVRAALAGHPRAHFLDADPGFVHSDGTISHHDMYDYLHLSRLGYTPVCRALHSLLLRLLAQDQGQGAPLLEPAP
# ZTA counter – counter-screen for EBNA-1 inhibitors: inhibitors of Epstein-Barr virus ZTA | P03206 | ZTA-DNA binding, fluorescence polarization | inhibition, % at 11 µM | 320,000 compounds, 0.15% hits | AID 2234; in the data active = inhibition above about 33%
# Target sequence (P03206 whole entry, looked up): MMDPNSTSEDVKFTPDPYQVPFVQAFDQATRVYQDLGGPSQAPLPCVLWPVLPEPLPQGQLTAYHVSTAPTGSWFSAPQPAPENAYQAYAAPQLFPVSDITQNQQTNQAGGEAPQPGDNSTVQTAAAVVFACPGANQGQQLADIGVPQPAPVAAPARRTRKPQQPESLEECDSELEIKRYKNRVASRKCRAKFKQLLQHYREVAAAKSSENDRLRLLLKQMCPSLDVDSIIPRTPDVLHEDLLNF
# pPAFAH FP inh – pPAFAH enzyme inhibitors, primary screen, biochemical, fluorescence polarization, human; Platelet-activating factor acetylhydrolase (Homo sapiens), Q13093; recombinant pPAFAH, FP-rhodamine probe fluorescence polarization; inhibition, % at 3.39 µM; 330,000 compounds, 1.5% hits;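 active = inhibition above the mean inhibition across the screen plus 3 SD, cut at about 25% in these data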;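 note: inhibitors block binding of the rhodamine activity-based probe so polarization drops; 0% = enzyme with DMSO and 100% = wells lacking pPAFAH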
# PAFAH2 FP inh – PAFAH2 enzyme inhibitors, primary screen, biochemical, fluorescence polarization, human; inhibition, % at 3.39 µM; Platelet-activating factor acetylhydrolase 2, cytoplasmic (Homo sapiens), Q99487; 340,000 compounds, 0.99% hits; recombinant PAFAH2, FP-rhodamine activity probe;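 active = inhibition above the mean over all tested compounds plus 3 SD, cut at about 30% in these data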;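 note: inhibitors block probe labeling of enzyme so polarization drops; 0% = enzyme with DMSO and 100% = wells lacking PAFAH2 protein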
# PAFAH1B2 inh – PAFAH1B2 enzyme inhibitors, primary screen, biochemical, fluorescence polarization, human | Platelet-activating factor acetylhydrolase IB subunit alpha2 (Homo sapiens), P68402 | recombinant PAFAH1B2, FP-rhodamine activity probe | inhibition, % at 3.39 µM | 340,000 compounds, 1.2% hits | AID 492953, 2010;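 active = inhibition above the mean of all tested compounds plus 3 SD, cut at about 24% in these data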;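 note: 0% = enzyme with DMSO and 100% = wells lacking PAFAH1B2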
# Starred values were filed as active, the others as inactive; . = no result given; + = active, no number. Rows were chosen to be rich in hits. Some 2.9% of all compounds tested hit in one or more screens of this group.
SMILES,EBNA-1 inh,PAFAH1B3 inh,ZTA counter,pPAFAH FP inh,PAFAH2 FP inh,PAFAH1B2 inh
CC(C1CC2CCC1C2)n1c(-c2ccco2)n[nH]c1=S (configuration not stated),24,4,4,5,10,27*
C(=C\c1ccco1)/c1ccc2ccccc2n1,6,.,7,26*,.,.
COc1ccc2[nH]c(C(=O)NCCN3CCOCC3)cc2c1,3,6,7,-4,5,36*
Cc1nc(SCCC(=O)O)c2cc(-c3ccccc3)sc2n1,4,-3,12,2,-2,50*
O=C(Nc1ccc(OC(F)(F)F)cc1)c1[nH]ncc1[N+](=O)[O-],2,6,-18,18,37*,3
CN(CC(O)Cn1c2ccccc2c2ccccc21)S(C)(=O)=O (configuration not stated),-8,2,1,-8,-2,-5
O=C(NCCCO)c1ccc2nc(-c3ccco3)c(-c3ccco3)nc2c1,.,29*,.,.,33*,18
Cc1cccc2c(N=Nc3ccc(S(=O)(=O)Nc4ccc(Cl)cc4)cc3[N+](=O)[O-])c(O)[nH]c12,-1,3,-6,33*,-20,-6
O=C(NC1CC2CCCC(C1)N2Cc1ccc(F)cc1)c1ccc(F)cc1 (configuration not stated),-1,15,-8,-5,-1,2
CC1(C)Cc2c(C#N)c(N3CCN(C(=O)c4ccccc4Cl)CC3)nc(-c3ccco3)c2CS1,8,5,0,34*,10,4
CCC(C)NC(=O)c1ccc(CS(=O)(=O)Cc2ccc(Cl)cc2)o1 (configuration not stated),7,12,2,26*,5,7
Cc1cc(C)cc(NC(=O)Nc2ccccc2N2CCCCC2)c1,5,9,-6,10,3,-3
COc1ccccc1NC(=O)Nc1ccccc1N1CCOCC1,-1,4,-13,-3,1,5
COc1ccc2oc(=O)c(-c3csc(Nc4cccc(O)c4)n3)cc2c1,-5,29*,-9,23,-2,40*
Cc1c(O)cc2c(c1O)C(=O)CC(c1ccc(O)cc1)O2 (configuration not stated),-2,15,8,32*,5,4
Cc1cc(F)ccc1NC(=O)CCc1ccc(S(=O)(=O)N2CCOCC2)cc1,.,15,3,0,0,-3
Cc1cc(Cl)ccc1C(=O)C1CCCN(C(=O)c2ccc3ncccc3c2)C1 (configuration not stated),-22,12,-1,25*,-4,-1
O=C(COC(=O)c1sc2ccccc2c1Cl)NCC1CCCCC1,-4,0,-13,27*,15,4
CCCCCCCCCCCCCCCC(=O)OC(CC(=O)O)C[N+](C)(C)C (configuration not stated),3,-1,11,17,3,1
Cc1ccc(NC(=O)C(=O)NCCCN2CC(C(=O)O)CC2=O)cc1 (configuration not stated),3,-2,0,0,3,0
CCn1cnc2cc(NCc3ccc(Cl)cc3)ccc21,3,3,3,-1,-3,32*
CC(=O)NS(=O)(=O)c1ccc(NS(=O)(=O)c2ccc3ccccc3c2)cc1,-1,15,0,-1,-5,29*
O=[N+]([O-])c1ccc(C(O)CSC(=S)N2CCCCC2)cc1 (configuration not stated),-2,2,-3,0,0,5
COc1ccc(Nc2nc3ccccc3nc2NS(=O)(=O)c2cccs2)cc1,14,6,22,27*,7,3
O=C(NN1CCCCCC1)c1ccccc1F,.,7,.,.,-6,0
SMILES,EBNA-1 inh,PAFAH1B3 inh,ZTA counter,pPAFAH FP inh,PAFAH2 FP inh,PAFAH1B2 inh
O=C(CNC(c1ccccc1)c1ccccc1)Nc1ccccc1Br,-20,-3,1,32*,6,4
CCOc1ccc(Cc2n[nH]c(=S)n2Cc2ccccc2)cc1,0,9,-4,-3,1,7
O=S(=O)(Nc1cc2nc3ccccc3nc2n1Cc1ccccc1)c1ccc(Cl)cc1,8,63*,31,14,66*,47*
O=C(N/N=C/c1cc([N+](=O)[O-])ccc1O)Nc1ccccc1,-4,3,2,13,3,32*
Cc1cc(NS(=O)(=O)c2ccc(NC(=O)C(C)Oc3ccc(Cl)cc3)cc2)no1 (configuration not stated),-5,5,1,-5,0,30*
CCn1cnc2cc(NCc3ccncc3)ccc21,-12,5,-12,-8,-1,-1
COc1cccc(C(=O)CN2CCN(S(=O)(=O)c3ccc(Br)cc3)CC2)c1,8,-1,-4,5,-2,29*
O=C(NCC1CCCO1)c1cccc(S(=O)(=O)N(Cc2ccccc2)c2ccccc2)c1 (configuration not stated),3,0,6,2,0,-2
Oc1c(I)cc(I)c2cccnc12,2,10,-1,33*,7,8
O=c1c2cc(NC(=S)NC3CCCC3)ccc2nc2n1CCCCC2,-4,-4,7,-3,2,8
Cc1cc(C)cc(NC(=O)Nc2ccc3c(c2)N(C)C(=O)CS3)c1,-1,7,1,13,-10,-4
O=C(Nc1ccccc1C(=O)NCc1cccnc1)c1ccccc1F,0,5,10,-2,-3,0
NC(=O)c1ccc(NC(=O)c2ccc3c(c2)CCN3S(=O)(=O)c2ccccc2)cc1,20,-3,4,1,3,1
COC(=O)c1ccc(S(=O)(=O)NCc2ccc(OC)cc2)n1C,0,7,-12,0,4,29*
CCCC(C)NC(=O)COC(=O)c1ccc2c(c1)C(=O)N(Cc1ccco1)C2=O (configuration not stated),-2,6,-3,25*,-10,3
Cc1cccc(NC(=O)COC(=O)Cc2cccs2)c1C,-3,12,1,25*,8,1
O=C1CC(SCc2nc3ccccc3[nH]2)C(=O)N1c1ccc(F)c(Cl)c1 (configuration not stated),-7,5,-10,2,2,29*
Oc1c(Cl)cc(Cl)cc1C=Nc1cc(C(F)(F)F)ccc1N1CCc2ccccc2C1,-12,5,-1,28*,6,4
Cc1cc(C)cc(NC(=O)CCC(=O)N2CCSc3ccccc32)c1,3,1,5,12,0,6
O=C(CC1C(=O)NCCN1C1CCCC1)NCc1cccc(OC(F)(F)F)c1 (configuration not stated),-1,7,2,1,-1,5

# Screening results as filed in PubChem BioAssay.
